A short description of test [1]: Quantitative High-Throughput drug screen in 47 multiple myeloma cell lines against the NCATS MIPE library collection: INA6_PLB cell viability assay (AID 1918965; also: nearly all actives have a fitted effect of over 55% in size). In outline: (§1)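 Relative luminescence from CellTiter-Glo served as the viability signal, referenced to DMSO-treated (100%) and cell-free medium (0%) controls. Treatment lasted 48 hours at 37C with 500 cells per well.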

Test [2] can be described thus: Quantitative High-Throughput drug screen in 47 multiple myeloma cell lines against the NCATS MIPE library collection: JJN3_DSMZ cell viability assay (AID 1918966; also: nearly all actives have a fitted effect of over 50% in size). An outline of the steps: (§2)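 CellTiter-Glo ATP luminescence gave viability after 48 h compound treatment at 37C of 500 multiple myeloma cells per well. Normalisation used DMSO-only wells as 100% and media-only wells as 0% viability; primary qHTS of approved and investigational drugs.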

The nature of test [3]: Quantitative High-Throughput drug screen in 47 multiple myeloma cell lines against the NCATS MIPE library collection: Karpas25_ECACC cell viability assay (AID 1918968; also: nearly all actives have a fitted effect of over 35% in size). An outline of the steps:
as §2

Test [4] is described as follows: Quantitative High-Throughput drug screen in 47 multiple myeloma cell lines against the NCATS MIPE library collection: KMS27_JCRB cell viability assay (AID 1918970). Also: nearly all actives have a fitted effect of over 30% in size. As to conditions: KMS27 myeloma cells, CellTiter-Glo ATP viability, 48 h; viability (% of DMSO): at 45.8 µM (top of the series). An outline of the steps: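 Viability inhibition screen, 48 h compound exposure, luminescent ATP read-out.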
For orientation: ATP-based viability assays read luminescence as a measure of living cells.

Test [5] can be described thus: Quantitative High-Throughput drug screen in 47 multiple myeloma cell lines against the NCATS MIPE library collection: KMS12BM_JCRB cell viability assay (AID 1918971). Also: nearly all actives have a fitted effect of over 35% in size. An outline of the steps:
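Steps: seed 500 cells per well; pin-transfer MIPE 4.0 library; incubate 48 h at 37C, 5% CO2, humidified; add CellTiter-Glo, 5 min room temperature; read luminescence.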

Test [6] is described as follows: Quantitative High-Throughput drug screen in 47 multiple myeloma cell lines against the NCATS MIPE library collection: H1112_PLB cell viability assay (AID 1918967; also: nearly all actives have a fitted effect of over 30% in size). In outline: as §2
The nature of test [7]: Quantitative High-Throughput drug screen in 47 multiple myeloma cell lines against the NCATS MIPE library collection: KMS12PE_JCRB cell viability assay (AID 1918972). Also: nearly all actives have a fitted effect of over 30% in size. An outline of the steps: as §1
A short description of test [8]: Quantitative High-Throughput drug screen in 47 multiple myeloma cell lines against the NCATS MIPE library collection: JIM1_ECACC cell viability assay (AID 1918964). An outline of the steps: as §2

Our source for the Potency values is PubChem BioAssay (NCATS).

Results filed as inconclusive are left out. Calls of active or inactive are those of the source. Calls follow the shape of the dose curve; as a rule, active = well fitted cell-killing curve with a large enough effect; inconclusive = small, poorly fitted or top-dose-only effect, or effect the other way; inactive = no such curve, though single readings can be large or run the other way.
Potency is read from the fitted curve at half-maximal effect.

As for `COc1cc2nccc(Oc3ccc(NC(=O)Nc4cc(C)on4)c(Cl)c3)c2cc1OC`, the Potency was 23.5 µM (active) in test [1], 26.4 µM (active) in test [2], 20.9 µM (active) in test [3] and 23.5 µM (active) in test [5]. In addition, the Potency result in test [4] is “inactive”.
Regarding `C[C@H]1[C@H](O)O[C@@H]2O[C@@]3(C)CC[C@@H]4[C@H](C)CC[C@@H]1[C@@]24OO3`, the Potency was 1.66 µM (active) in test [1]; 16.6 µM (active) in test [6]; 1.66 µM (active) in test [3]; 13.2 µM (active) in test [4]; 1.66 µM (active) in test [5].
Consider `CO[C@H]1O[C@@H]2O[C@@]3(C)CC[C@@H]4[C@@H](C)CC[C@@H]([C@H]1C)[C@@]24OO3`, for which the Potency was 0.469 µM (active) in test [1]; 5.9 µM (active) in test [2]; 7.43 µM (active) in test [6]; 1.18 µM (active) in test [3]; 3.32 µM (active) in test [5].
Turning to `CC[C@@H]([C@H](C)O)n1ncn(-c2ccc(N3CCN(c4ccc(OCC5CO[C@@](Cn6cncn6)(c6ccc(F)cc6F)C5)cc4)CC3)cc2)c1=O` (stereo not given in full), the Potency in test [1] is 10.5 µM (active); in test [2] it was 4.18 µM (active); in test [3] it was 6.62 µM (active); in test [5], 16.6 µM (active).
For `CC(=O)N1CCN(c2ccc(OCc3nn(C)c(C)c3-c3cccc4c(CCCOc5cc(C)c(Cl)c(C)c5)c(C(=O)O)n(Cc5cccnc5)c34)cc2)CC1`, the Potency is 1.66 µM (active) in test [1]; 7.43 µM (active) in test [6]; 3.32 µM (active) in test [3]; 8.33 µM (active) in test [4]; 18.7 µM (active) in test [7].
In the case of `O=[N+]([O-])c1ccc(Nc2ccccc2-c2ccccc2)c2nonc12`, the Potency is 26.4 µM (active) in test [1], 18.7 µM (active) in test [6], 18.7 µM (active) in test [3] and 20.9 µM (active) in test [4].
In the case of `COc1nccc(-c2c(-c3ccc(F)cc3)ncn2C2CCNCC2)n1`, the Potency in test [1] was 10.5 µM (active); in test [6] it was 1.66 µM (active); in test [5] it was 20.9 µM (active). The Potency entry in test [3] and in test [7] was “inactive” throughout.
Take `CCOC(=O)N1c2ccc(C(F)(F)F)cc2[C@@H](N(Cc2cc(C(F)(F)F)cc(C(F)(F)F)c2)C(=O)OC)C[C@H]1CC`: the Potency entry in test [8], in test [6], in test [4] and in test [7] was “inactive” each time. Further, the Potency in test [2] was 5.9 µM (active); in test [5], 13.2 µM (active).
As for `CC(C)(C)c1nc(-c2cccc(NS(=O)(=O)c3c(F)cccc3F)c2F)c(-c2ccnc(N)n2)s1`, the Potency is 0.264 µM (active) in test [1]; 3.32 µM (active) in test [2]; 8.33 µM (active) in test [6]; 5.26 µM (active) in test [3]; 16.6 µM (active) in test [4]; 1.87 µM (active) in test [7].
Turning to `N=C1SC(=Cc2ccc(-c3ccc4c(c3)C(=O)NC4=O)o2)C(=O)N1c1ccc(Br)cc1`, the Potency result in test [8], in test [6] and in test [4] was “inactive” each time. Besides, the Potency is 2.96 µM (active) in test [2] and 4.18 µM (active) in test [5].
Turning to `CCC[C@H](N[C@@H](C)C(=O)N1[C@@H]2CCCC[C@H]2C[C@H]1C(=O)O)C(=O)OCC`, the Potency entry in test [1], in test [6] and in test [3] was “inactive” throughout. Further, the results for the Potency in test [4] and in test [7] were 14.8 µM (active) and 6.62 µM (active), respectively.
In the case of `COc1cc2c(cc1Cc1cccc(Cl)c1F)c(=O)c(C(=O)O)cn2[C@H](CO)C(C)C`, the Potency was 13.2 µM (active) in test [1], 16.6 µM (active) in test [2], 14.8 µM (active) in test [3] and 6.62 µM (active) in test [5].
With `COc1cc2nccc(Oc3ccc(NC(=O)Nc4ccc(F)cc4F)c(F)c3)c2cc1OC`, the Potency result in test [8], in test [6], in test [3] and in test [7] was “inactive” throughout. The Potency is 20.9 µM (active) in test [2] and 11.8 µM (active) in test [5].
For the molecule `NC(N)=Nc1nc(CSCCC(N)=NS(N)(=O)=O)cs1`, the Potency in test [1] is 11.8 µM (active); in test [6], 16.6 µM (active); in test [3], 11.8 µM (active). The Potency entry in test [5] and in test [7] was “inactive” throughout.
For the molecule `O=C1CN2Cc3c(ccc(Cl)c3Cl)N=C2N1`, the Potency entry in test [8] and in test [7] was “inactive” each time. Further, the Potency in test [6] was 29.6 µM (active); in test [3], 26.4 µM (active); in test [4], 0.296 µM (active); in test [5], 23.5 µM (active).
For `COc1cc(Cl)cn2c(-c3cccc(NC4CNC4)n3)cnc12`, the Potency in test [8] is 4.18 µM (active); in test [1] it was 16.6 µM (active); in test [5], 20.9 µM (active).
For `Cc1ccc(NC(=O)Nc2cc(C(F)(F)F)ccc2F)cc1Nc1ccc2c(c1)NC(=O)C2=Cc1ccc[nH]1`, the Potency in test [1] was 4.18 µM (active); in test [2] it was 23.5 µM (active); in test [6], 11.8 µM (active); in test [3] it was 5.26 µM (active); in test [4], 8.33 µM (active); in test [5], 26.4 µM (active). For the same molecule, the Potency in test [7] is 2.35 µM (active).
Turning to `CCOC(=O)[C@@H](N)CCC(=O)N[C@@H](CSCc1ccccc1)C(=O)N[C@@H](C(=O)OCC)c1ccccc1`, the Potency is 18.7 µM (active) in test [1], 26.4 µM (active) in test [2], 23.5 µM (active) in test [3] and 23.5 µM (active) in test [4].
With `CCOC(=O)[C@H]1O[C@H]1C(=O)N[C@@H](CC(C)C)C(=O)NCCC(C)C`, the Potency entry in test [1], in test [6], in test [4] and in test [7] was “inactive” each time. For the same molecule, the Potency in test [5] is 10.5 µM (active).
